# Results from article PMC7862700, “An all-to-all approach to the identification of sequence-specific readers for epigenetic DNA modifications on cytosine”.
# How the values were obtained:
# Assay in all cases: DAPPL (digital affinity profiling via proximity ligation, sequencing); 10 mM Tris-HCl pH 7.5, 50 mM NaCl, 1 mM DTT, 4% glycerol, room temperature, 30 min; GST-TFs on glutathione beads, 16-mer random dsDNA library, 0.1% formaldehyde crosslink after washing; high values mean tight binding
# FEV = biological target: T1, FEV (Homo sapiens, UniProt Q99581 1-238); details: protein: recombinant; tags: N-terminal GST; dsDNA, one strand shown
# T1 sequence: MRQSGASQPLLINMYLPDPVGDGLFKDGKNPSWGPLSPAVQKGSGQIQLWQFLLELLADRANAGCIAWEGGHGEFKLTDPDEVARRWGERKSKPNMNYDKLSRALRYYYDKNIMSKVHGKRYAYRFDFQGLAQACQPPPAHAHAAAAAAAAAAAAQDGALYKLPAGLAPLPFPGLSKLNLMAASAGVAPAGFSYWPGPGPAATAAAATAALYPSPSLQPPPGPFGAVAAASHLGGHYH
# Procedure, shortened: (§1)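 Human transcription factors were made in yeast as GST fusions, captured on glutathione beads and barcoded with DNA. With a tag-only sample included, the pool was incubated with 200 nmole of a random double-stranded 16-mer DNA library in Tris/NaCl/DTT/glycerol buffer at room temperature for 30 min, then crosslinked with 0.1% formaldehyde after washing, ligated by proximity, amplified and sequenced. For binding signal, each hexamer's read frequency for a factor is divided by its frequency for the tag-only sample.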
# ETV5 = ETV5 (Homo sapiens, UniProt P41161 1-510); details: protein: recombinant; tags: N-terminal GST; dsDNA, one strand shown
# ETV5, sequence (P41161 whole entry): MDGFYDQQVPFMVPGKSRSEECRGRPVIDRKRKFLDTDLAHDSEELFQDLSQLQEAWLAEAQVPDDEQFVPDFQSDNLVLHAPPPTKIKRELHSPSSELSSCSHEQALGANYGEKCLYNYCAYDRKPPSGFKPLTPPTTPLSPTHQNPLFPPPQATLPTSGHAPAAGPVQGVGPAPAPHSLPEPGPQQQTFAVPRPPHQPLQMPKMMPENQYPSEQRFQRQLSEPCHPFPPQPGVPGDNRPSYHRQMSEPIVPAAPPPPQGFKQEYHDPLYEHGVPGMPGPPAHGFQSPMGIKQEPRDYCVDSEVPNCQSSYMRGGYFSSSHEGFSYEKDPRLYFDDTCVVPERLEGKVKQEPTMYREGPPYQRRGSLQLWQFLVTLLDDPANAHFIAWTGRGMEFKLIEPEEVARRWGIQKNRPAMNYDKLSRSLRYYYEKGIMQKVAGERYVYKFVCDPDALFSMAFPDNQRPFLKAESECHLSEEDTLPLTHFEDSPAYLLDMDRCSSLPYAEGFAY
# Procedure, shortened: as §1
# HSF1 = HSF1 (Homo sapiens, UniProt Q00613 1-529); details: protein: recombinant; tags: N-terminal GST; chain copies: 3; dsDNA, one strand shown
# HSF1, sequence (Q00613 whole entry): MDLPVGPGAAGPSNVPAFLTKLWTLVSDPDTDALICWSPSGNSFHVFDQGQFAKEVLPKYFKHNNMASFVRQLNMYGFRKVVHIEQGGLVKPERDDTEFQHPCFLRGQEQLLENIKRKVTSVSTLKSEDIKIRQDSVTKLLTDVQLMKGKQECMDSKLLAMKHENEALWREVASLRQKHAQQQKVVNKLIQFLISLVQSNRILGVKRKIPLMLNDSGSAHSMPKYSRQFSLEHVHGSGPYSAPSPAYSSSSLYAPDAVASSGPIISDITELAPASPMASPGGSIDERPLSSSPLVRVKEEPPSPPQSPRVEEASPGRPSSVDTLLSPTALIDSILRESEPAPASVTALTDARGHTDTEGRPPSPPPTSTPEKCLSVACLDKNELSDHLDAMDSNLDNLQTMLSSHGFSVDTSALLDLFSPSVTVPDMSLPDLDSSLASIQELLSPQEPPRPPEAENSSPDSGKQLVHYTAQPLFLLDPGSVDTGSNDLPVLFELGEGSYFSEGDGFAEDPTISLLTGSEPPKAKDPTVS
# Procedure, shortened: as §1
# SPIC = biological target: T2, SPIC (Homo sapiens, UniProt Q8N5J4 1-248); details: protein: recombinant; tags: N-terminal GST; dsDNA, one strand shown
# T2 sequence: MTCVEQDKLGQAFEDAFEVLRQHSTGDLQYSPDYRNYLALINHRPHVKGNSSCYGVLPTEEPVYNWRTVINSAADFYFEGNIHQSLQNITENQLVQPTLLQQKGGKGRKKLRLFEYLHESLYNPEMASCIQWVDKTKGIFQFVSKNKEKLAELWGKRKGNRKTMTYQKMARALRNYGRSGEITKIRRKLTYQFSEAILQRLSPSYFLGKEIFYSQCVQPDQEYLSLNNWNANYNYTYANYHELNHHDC
# Procedure, shortened: as §1
# ELF4 = ELF4 (Homo sapiens, UniProt Q99607 1-663); details: protein: recombinant; tags: N-terminal GST; dsDNA, one strand shown
# ELF4, sequence (Q99607 whole entry): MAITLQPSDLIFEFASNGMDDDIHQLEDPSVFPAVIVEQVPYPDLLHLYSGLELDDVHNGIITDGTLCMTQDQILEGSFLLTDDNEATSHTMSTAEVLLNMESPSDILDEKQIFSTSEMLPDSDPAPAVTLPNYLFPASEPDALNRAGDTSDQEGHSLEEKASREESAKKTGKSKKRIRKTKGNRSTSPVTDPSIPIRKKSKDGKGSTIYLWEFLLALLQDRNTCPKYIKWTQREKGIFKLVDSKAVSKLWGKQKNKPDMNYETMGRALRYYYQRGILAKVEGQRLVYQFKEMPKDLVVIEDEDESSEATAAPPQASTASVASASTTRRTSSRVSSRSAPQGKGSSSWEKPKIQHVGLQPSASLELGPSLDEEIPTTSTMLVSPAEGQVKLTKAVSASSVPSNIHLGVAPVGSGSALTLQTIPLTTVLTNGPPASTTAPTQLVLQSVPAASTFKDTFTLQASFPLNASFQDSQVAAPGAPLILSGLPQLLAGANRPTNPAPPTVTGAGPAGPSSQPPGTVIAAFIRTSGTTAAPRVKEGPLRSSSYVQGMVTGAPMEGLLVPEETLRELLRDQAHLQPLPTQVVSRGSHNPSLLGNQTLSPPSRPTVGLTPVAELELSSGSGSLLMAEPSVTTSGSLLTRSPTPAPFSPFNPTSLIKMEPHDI
# Procedure, shortened: as §1
# ELK4 = biological target: T3, ELK4 (Homo sapiens, UniProt P28324-2 1-405); details: protein: recombinant; tags: N-terminal GST; dsDNA, one strand shown
# T3 sequence: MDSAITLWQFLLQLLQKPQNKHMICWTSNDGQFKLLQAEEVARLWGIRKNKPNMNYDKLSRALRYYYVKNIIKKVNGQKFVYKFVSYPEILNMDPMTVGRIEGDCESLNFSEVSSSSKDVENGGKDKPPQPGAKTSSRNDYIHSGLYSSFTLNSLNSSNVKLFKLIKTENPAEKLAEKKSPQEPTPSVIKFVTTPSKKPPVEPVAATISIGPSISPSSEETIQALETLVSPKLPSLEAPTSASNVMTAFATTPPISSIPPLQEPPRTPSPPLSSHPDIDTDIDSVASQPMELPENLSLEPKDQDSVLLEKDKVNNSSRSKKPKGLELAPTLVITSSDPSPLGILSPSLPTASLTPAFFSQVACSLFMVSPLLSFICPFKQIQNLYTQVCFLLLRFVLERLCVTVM
# Procedure, shortened: as §1
# ETV2 = biological target: T4, ETV2 (Homo sapiens, UniProt O00321 1-342); details: protein: recombinant; tags: N-terminal GST; dsDNA, one strand shown
# T4 sequence: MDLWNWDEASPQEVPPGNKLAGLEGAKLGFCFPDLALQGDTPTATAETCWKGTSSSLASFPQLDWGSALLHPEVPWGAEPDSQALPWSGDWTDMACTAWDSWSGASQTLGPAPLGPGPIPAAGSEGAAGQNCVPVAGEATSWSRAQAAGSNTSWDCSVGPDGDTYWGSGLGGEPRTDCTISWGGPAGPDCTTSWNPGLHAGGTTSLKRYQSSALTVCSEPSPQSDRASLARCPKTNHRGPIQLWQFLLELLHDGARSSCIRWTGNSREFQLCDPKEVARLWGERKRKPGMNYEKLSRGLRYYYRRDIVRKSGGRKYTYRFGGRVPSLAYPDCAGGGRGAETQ
# Procedure, shortened: as §1
# ELF3 = biological target: T5, ELF3 (Homo sapiens, UniProt P78545 1-371); details: protein: recombinant; tags: N-terminal GST; dsDNA, one strand shown
# T5 sequence: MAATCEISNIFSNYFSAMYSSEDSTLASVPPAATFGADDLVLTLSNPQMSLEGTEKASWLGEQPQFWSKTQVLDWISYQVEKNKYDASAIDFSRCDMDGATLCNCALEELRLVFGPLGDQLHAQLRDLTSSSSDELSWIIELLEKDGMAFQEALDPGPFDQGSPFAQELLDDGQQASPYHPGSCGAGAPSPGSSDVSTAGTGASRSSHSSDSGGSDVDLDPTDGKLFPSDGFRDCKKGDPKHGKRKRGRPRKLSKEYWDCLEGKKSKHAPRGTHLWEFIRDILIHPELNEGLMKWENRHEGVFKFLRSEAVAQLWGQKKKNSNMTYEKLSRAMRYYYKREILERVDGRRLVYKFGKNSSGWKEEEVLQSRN
# Procedure, shortened: as §1
# CRX = CRX (Homo sapiens, UniProt O43186 1-299); details: protein: recombinant; tags: N-terminal GST; dsDNA, one strand shown
# CRX, sequence (O43186 whole entry): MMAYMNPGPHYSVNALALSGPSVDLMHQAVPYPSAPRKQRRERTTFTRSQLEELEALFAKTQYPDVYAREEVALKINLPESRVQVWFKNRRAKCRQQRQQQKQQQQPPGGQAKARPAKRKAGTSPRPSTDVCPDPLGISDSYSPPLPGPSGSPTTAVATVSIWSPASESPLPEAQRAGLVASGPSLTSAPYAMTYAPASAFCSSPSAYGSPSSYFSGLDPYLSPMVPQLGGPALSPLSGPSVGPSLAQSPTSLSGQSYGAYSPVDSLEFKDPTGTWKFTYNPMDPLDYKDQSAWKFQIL
# Procedure, shortened: as §1
# ETV1 = ETV1 (Homo sapiens, UniProt P50549 1-477); details: protein: recombinant; tags: N-terminal GST; dsDNA, one strand shown
# ETV1, sequence (P50549 whole entry): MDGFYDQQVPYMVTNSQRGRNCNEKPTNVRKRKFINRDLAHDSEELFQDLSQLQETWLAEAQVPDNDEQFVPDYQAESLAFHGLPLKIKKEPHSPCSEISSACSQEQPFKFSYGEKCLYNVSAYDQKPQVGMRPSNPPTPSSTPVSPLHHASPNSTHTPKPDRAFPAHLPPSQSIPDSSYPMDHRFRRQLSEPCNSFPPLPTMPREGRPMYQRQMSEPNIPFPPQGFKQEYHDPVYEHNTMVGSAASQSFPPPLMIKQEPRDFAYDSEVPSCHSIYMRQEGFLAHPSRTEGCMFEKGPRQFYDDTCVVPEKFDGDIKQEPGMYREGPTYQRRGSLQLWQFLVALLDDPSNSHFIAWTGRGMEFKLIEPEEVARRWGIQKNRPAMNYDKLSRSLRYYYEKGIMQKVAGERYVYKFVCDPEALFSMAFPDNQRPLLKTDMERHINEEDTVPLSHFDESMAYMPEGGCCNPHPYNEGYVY
# Procedure, shortened: as §1
# ERF = biological target: T6, ERF (Homo sapiens, UniProt P50548 1-548); details: protein: recombinant; tags: N-terminal GST; dsDNA, one strand shown
# T6 sequence: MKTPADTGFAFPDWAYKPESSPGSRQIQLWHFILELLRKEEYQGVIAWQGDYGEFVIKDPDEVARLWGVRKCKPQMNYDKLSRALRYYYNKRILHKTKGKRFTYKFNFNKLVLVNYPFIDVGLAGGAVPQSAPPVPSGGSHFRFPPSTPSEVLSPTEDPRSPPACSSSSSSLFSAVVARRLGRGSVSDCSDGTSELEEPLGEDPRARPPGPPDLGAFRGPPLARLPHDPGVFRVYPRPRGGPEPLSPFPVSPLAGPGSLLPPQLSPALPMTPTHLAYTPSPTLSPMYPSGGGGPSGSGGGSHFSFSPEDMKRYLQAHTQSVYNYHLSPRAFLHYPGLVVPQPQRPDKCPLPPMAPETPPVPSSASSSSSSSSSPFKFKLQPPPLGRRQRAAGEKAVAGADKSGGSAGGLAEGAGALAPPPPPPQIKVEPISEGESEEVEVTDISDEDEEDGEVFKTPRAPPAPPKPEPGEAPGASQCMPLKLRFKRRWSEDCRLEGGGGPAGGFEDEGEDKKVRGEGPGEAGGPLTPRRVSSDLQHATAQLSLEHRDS
# Procedure, shortened: as §1
# ETV3L = biological target: T7, ETV3L (Homo sapiens, UniProt Q6ZN32 1-361); details: protein: recombinant; tags: N-terminal GST; dsDNA, one strand shown
# T7 sequence: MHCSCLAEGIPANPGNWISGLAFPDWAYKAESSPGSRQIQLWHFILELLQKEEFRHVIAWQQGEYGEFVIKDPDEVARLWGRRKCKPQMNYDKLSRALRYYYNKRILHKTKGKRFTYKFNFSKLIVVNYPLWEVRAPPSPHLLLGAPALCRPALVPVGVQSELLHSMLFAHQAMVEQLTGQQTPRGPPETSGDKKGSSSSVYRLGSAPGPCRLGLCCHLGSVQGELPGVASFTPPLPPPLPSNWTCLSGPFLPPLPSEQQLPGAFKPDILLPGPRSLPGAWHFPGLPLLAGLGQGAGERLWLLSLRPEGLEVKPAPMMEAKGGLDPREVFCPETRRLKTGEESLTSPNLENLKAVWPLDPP
# Procedure, shortened: as §1
# ETS2 = biological target: T8, ETS2 (Homo sapiens, UniProt P15036 1-469); details: protein: recombinant; tags: N-terminal GST; dsDNA, one strand shown
# T8 sequence: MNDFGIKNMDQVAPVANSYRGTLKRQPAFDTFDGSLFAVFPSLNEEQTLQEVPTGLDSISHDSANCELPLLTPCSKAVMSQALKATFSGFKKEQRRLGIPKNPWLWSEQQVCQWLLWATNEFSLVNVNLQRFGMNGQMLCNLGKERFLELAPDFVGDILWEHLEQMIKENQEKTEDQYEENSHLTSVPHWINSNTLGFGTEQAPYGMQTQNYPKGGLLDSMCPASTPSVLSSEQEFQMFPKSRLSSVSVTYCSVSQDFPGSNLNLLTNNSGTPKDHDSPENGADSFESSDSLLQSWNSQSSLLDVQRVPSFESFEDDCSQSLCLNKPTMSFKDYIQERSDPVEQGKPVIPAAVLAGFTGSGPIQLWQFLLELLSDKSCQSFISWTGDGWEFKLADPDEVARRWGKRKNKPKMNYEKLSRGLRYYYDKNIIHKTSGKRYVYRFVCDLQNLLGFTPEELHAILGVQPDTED
# Procedure, shortened: as §1
# SPDEF = biological target: T9, SPDEF (Homo sapiens, UniProt O95238 1-335); details: protein: recombinant; tags: N-terminal GST; dsDNA, one strand shown
# T9 sequence: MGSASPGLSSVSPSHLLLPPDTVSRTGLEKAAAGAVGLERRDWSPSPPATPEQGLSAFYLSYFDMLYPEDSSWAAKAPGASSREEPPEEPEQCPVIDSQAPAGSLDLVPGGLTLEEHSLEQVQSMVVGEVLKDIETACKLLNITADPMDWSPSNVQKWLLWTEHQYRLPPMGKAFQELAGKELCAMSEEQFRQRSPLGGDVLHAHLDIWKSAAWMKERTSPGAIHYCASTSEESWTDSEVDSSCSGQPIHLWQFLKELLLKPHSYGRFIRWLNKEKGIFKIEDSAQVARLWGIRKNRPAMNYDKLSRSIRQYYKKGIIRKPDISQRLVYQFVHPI
# Procedure, shortened: as §1
# ETV7 = biological target: T10, ETV7 (Homo sapiens, UniProt Q9Y603 1-341); details: protein: recombinant; tags: N-terminal GST; dsDNA, one strand shown
# T10 sequence: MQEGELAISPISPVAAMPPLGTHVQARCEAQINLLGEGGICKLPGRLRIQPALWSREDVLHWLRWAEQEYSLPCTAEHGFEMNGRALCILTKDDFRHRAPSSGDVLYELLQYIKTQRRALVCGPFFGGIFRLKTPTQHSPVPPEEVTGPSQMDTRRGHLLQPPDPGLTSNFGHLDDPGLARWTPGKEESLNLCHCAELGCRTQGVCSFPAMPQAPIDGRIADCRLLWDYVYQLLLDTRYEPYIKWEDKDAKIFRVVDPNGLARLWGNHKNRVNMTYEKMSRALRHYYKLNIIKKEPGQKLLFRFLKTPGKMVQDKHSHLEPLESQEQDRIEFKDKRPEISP
# Procedure, shortened: as §1
# ELF5 = biological target: T11, ELF5 (Homo sapiens, UniProt Q9UKW6-2 1-255); details: protein: recombinant; tags: N-terminal GST; dsDNA, one strand shown
# T11 sequence: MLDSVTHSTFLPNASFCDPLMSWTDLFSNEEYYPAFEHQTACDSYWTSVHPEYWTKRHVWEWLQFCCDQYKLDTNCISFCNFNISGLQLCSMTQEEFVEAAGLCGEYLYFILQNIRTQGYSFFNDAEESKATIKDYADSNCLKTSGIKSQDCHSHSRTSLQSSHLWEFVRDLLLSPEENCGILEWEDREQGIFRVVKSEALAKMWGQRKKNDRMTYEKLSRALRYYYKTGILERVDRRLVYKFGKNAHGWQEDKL
# Procedure, shortened: as §1
# ETV3 = biological target: T12, ETV3 (Homo sapiens, UniProt P41162-2 1-143); details: protein: recombinant; tags: N-terminal GST; dsDNA, one strand shown
# T12 sequence: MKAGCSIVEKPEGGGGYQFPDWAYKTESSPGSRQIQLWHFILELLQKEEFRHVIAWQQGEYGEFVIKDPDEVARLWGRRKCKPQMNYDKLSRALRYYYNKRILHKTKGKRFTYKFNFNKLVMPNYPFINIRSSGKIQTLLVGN
# Procedure, shortened: as §1
# ETV6 = ETV6 (Homo sapiens, UniProt P41212 1-452); details: protein: recombinant; tags: N-terminal GST; dsDNA, one strand shown
# ETV6, sequence (P41212 whole entry): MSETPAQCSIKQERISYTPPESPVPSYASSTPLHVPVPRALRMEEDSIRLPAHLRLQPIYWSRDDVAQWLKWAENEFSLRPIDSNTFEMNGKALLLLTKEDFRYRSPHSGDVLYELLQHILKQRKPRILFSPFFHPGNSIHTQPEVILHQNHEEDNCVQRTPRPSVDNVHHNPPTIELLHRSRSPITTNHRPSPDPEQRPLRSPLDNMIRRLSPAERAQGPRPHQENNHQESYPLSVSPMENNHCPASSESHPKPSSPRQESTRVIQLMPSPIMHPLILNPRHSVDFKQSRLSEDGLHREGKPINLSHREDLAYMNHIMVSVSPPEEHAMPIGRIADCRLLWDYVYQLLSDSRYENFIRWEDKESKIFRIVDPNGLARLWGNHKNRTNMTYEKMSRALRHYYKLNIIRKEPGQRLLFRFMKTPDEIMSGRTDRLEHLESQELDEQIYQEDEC
# Procedure, shortened: as §1
sequence,measurement,setting,value
CCTTTA,binding signal,FEV,"1.3 fold enrichment (6-mer frequency, TF over GST control)"
same,binding signal,ETV5,"1.22 fold enrichment (6-mer frequency, TF over GST control)"
same,binding signal,HSF1,"1.31 fold enrichment (6-mer frequency, TF over GST control)"
same,binding signal,SPIC,"1.32 fold enrichment (6-mer frequency, TF over GST control)"
same,binding signal,ELF4,"1.35 fold enrichment (6-mer frequency, TF over GST control)"
same,binding signal,ELK4,"1.42 fold enrichment (6-mer frequency, TF over GST control)"
same,binding signal,ETV2,"1.34 fold enrichment (6-mer frequency, TF over GST control)"
same,binding signal,ELF3,"1.51 fold enrichment (6-mer frequency, TF over GST control)"
same,binding signal,CRX,"1.57 fold enrichment (6-mer frequency, TF over GST control)"
same,binding signal,ETV1,"1.37 fold enrichment (6-mer frequency, TF over GST control)"
same,binding signal,ERF,"1.34 fold enrichment (6-mer frequency, TF over GST control)"
same,binding signal,ETV3L,"1.38 fold enrichment (6-mer frequency, TF over GST control)"
same,binding signal,ETS2,"1.32 fold enrichment (6-mer frequency, TF over GST control)"
same,binding signal,SPDEF,"1.38 fold enrichment (6-mer frequency, TF over GST control)"
same,binding signal,ETV7,"1.23 fold enrichment (6-mer frequency, TF over GST control)"
same,binding signal,ELF5,"1.41 fold enrichment (6-mer frequency, TF over GST control)"
same,binding signal,ETV3,"1.33 fold enrichment (6-mer frequency, TF over GST control)"
same,binding signal,ETV6,"1.41 fold enrichment (6-mer frequency, TF over GST control)"
